The values that follow come from PubChem BioAssay (EPA / NIEHS).

Experiment [1] deals with Myc proto-oncogene protein (Homo sapiens) (UniProt P01106). Kind of experiment: ATG_Myc_CIS: Attagene CIS-FACTORIAL HepG2 Assay for human Myelocytomatosis (Myc) Proto-Oncogene Transcription Factor (AID 2282990). Conditions: HepG2, Attagene cis-reporter transcription factor activity; actives raise or lower the signal. In short, it runs like this:
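Transiently transfected HepG2 cells bearing cis-promoter reporter units for endogenous transcription factors; 24 h exposure. Reporter mRNA measured by RT-PCR, 6-FAM primer extension, HpaI cut and capillary electrophoresis; bidirectional fit relative to DMSO.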

Experiment [2] can be described thus: ATG_NF_kB_CIS: Attagene CIS-FACTORIAL HepG2 Assay for human Nuclear Factor Kappa B (NF-kB) (AID 2282991). Conditions: HepG2 Attagene cis-factorial NF-kB reporter mRNA; actives raise or lower the signal. In short, it runs like this: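 Fluorescence of labelled RT-PCR products separated by capillary electrophoresis gives reporter mRNA levels from transfected HepG2 cells exposed 24 h; values are fitted in both directions relative to DMSO.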

Experiment [3] is described as follows: ATG_NRF2_ARE_CIS: Attagene CIS-FACTORIAL HepG2 Assay for human Nuclear Factor Erythroid 2 Related Factor 2 (NFR2) response to Antioxidant Response Elements (ARE) (AID 2282992). Conditions: HepG2 Attagene ARE/NRF2 reporter, transcription factor activity; actives raise or lower the signal. In short, it runs like this:
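Transient MRTU transfection of HepG2; 24 h compound exposure; TriZol RNA, RT with oligo(dT), PCR, 6-FAM primer extension, HpaI cut, CE. Bidirectional fit vs DMSO.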

The nature of experiment [4]: ATG_Oct_MLP_CIS: Attagene CIS-FACTORIAL HepG2 Assay for human Octamer-Binding Transcription Factor (Oct) (AID 2282993). Conditions: HepG2 Attagene cis-factorial Oct reporter, mRNA; actives raise or lower the signal. In short, it runs like this: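 Transient MRTU transfection of HepG2 → 24 h compound treatment → RNA isolation, reverse transcription, PCR → 6-FAM primer extension, HpaI digest → capillary electrophoresis. Activity fitted both directions against DMSO.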

Experiment [5] addresses Peroxisome proliferator-activated receptor gamma (Homo sapiens) (UniProt P37231). Kind of experiment: ATG_PPARg_TRANS: Attagene TRANS-FACTORIAL HepG2 Assay for human Peroxisome Proliferator-activated Receptor-gamma (PPARg) (AID 2283007; active means hit-call score of the fitted dose curve at least 0.9, where 1 is the maximum). In outline:
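Twenty-four hours after chemical dosing of transiently transfected HepG2 cells, isolated RNA was converted to cDNA, reporter sequences amplified and 6-FAM-labelled, then HpaI-digested and analysed by capillary electrophoresis. Signal increase against DMSO was fitted.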

The target in experiment [6] is Nuclear receptor subfamily 1 group I member 2 (Homo sapiens) (UniProt O75469). The experiment is described as follows: ATG_PXR_TRANS: Attagene TRANS-FACTORIAL HepG2 Assay for human Pregnane X Receptor (PXR) (AID 2283008; active means hit-call score of the fitted dose curve at least 0.9, where 1 is the maximum). In outline:
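Read-out is fluorescence of labelled reporter cDNA fragments separated by capillary electrophoresis after RT-PCR and HpaI digestion. Source: HepG2 cells carrying PXR-GAL4/UAS reporter constructs, treated 24 h; activity fitted upward relative to DMSO.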

Experiment [7] concerns the target human Retinoic Acid Receptor gamma (RARg), RARG (gene 5916) (UniProt P13631). Kind of experiment: ATG_RARg_TRANS: Attagene TRANS-FACTORIAL HepG2 Assay for human Retinoic Acid Receptor gamma (RARg) (AID 2283009; active means hit-call score of the fitted dose curve at least 0.9, where 1 is the maximum). In short, it runs like this: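 HepG2 transiently transfected with GAL4-UAS reporter units and chimeric NR-Gal4 constructs; 24 h compound exposure. Reporter mRNA quantified by RT-PCR, FAM labeling, HpaI digestion and capillary electrophoresis; gain-of-signal versus DMSO.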

Experiment [8] addresses Cellular tumor antigen p53 (Homo sapiens) (UniProt P04637). The experiment is described as follows: ATG_p53_CIS: Attagene CIS-FACTORIAL HepG2 Assay for human p53 Transcription Factor (AID 2282994). Conditions: HepG2 p53 cis-element reporter, Attagene mRNA; actives raise or lower the signal. In outline:
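HepG2, transient MRTU transfection (cis promoter elements, endogenous TFs); 24 h dosing; RNA isolation, RT-PCR, 6-FAM primer extension, HpaI digest, CE fluorescence; bidirectional fit vs DMSO.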

The target in experiment [9] is human Peroxisome Proliferator-activated Receptor alpha (PPARa), PPARA (gene 5465) (UniProt Q07869). Kind of experiment: ATG_PPARa_TRANS: Attagene TRANS-FACTORIAL HepG2 Assay for human Peroxisome Proliferator-activated Receptor alpha (PPARa) (AID 2283001; active means hit-call score of the fitted dose curve at least 0.9, where 1 is the maximum;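 on AC50: potency for gain of reporter signal over DMSO so agonist or activator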). In outline:
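HepG2 cells transiently transfected with multiplexed GAL4-UAS reporters driven by exogenous chimeric NR-Gal4 proteins; reporter mRNA measured after 24 h dosing. Read-out by RT-PCR, 6-FAM labelling, HpaI digestion and capillary electrophoresis; gain of signal versus DMSO.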

Experiment [10] addresses human Peroxisome Proliferator-activated Receptor delta (PPARd), PPARD (gene 5467) (UniProt Q03181). The experiment is described as follows: ATG_PPARd_TRANS: Attagene TRANS-FACTORIAL HepG2 Assay for human Peroxisome Proliferator-activated Receptor delta (PPARd) (AID 2283002; active means hit-call score of the fitted dose curve at least 0.9, where 1 is the maximum). In outline: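 HepG2 cells transiently transfected with GAL4-UAS multiplexed reporter units driven by exogenous chimeric NR-GAL4 proteins; 24 h compound exposure. Reporter mRNA measured by RT-PCR, 6-FAM primer extension, HpaI digestion and capillary electrophoresis; gain of signal fitted relative to DMSO.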

Experiment [11] addresses human RAR-related Orphan Receptor gamma (RORg), RORC (gene 6097) (UniProt P51449). Kind of experiment: ATG_RORg_TRANS: Attagene TRANS-FACTORIAL HepG2 Assay for human RAR-related Orphan Receptor gamma (RORg) (AID 2283011; active means hit-call score of the fitted dose curve at least 0.9, where 1 is the maximum). In outline:
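Readout: reporter transcript induction (RT-PCR, fluorescent primer extension, capillary electrophoresis) after 24 h compound exposure of transiently transfected HepG2 cells carrying a RORg-Gal4 chimera and GAL4-UAS reporters; DMSO served as baseline, with increasing signal fitted.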

The nature of experiment [12]: BSK_3C_TissueFactor: BioMAP Diversity Plus: 3C Assay for Tissue Factor Biomarker Activity (AID 2282997). Conditions: BioMAP 3C HUVEC, tissue factor biomarker readout; actives raise or lower the signal. In short, it runs like this: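 Primary human umbilical vein endothelial cells in the 3C system were exposed to test chemical for 24 h, then Tissue Factor measured by ELISA. Activity was fitted bidirectionally against DMSO as negative control and baseline.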

The nature of experiment [13]: BSK_3C_uPAR: BioMAP Diversity Plus: 3C Assay for Urokinase-type plasminogen activator receptor (uPAR) Biomarker Activity (AID 2282998). The settings on record: BioMAP 3C HUVEC, uPAR biomarker ELISA; actives raise or lower the signal. In outline:
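ELISA readout of uPAR on human vascular endothelium (umbilical vein primary cells), taken 24 h after chemical dosing. Increases and decreases are both fitted relative to DMSO vehicle.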

Experiment [14] in a line: BSK_3C_VCAM1: BioMAP Diversity Plus: 3C Assay for Vascular cell adhesion molecule 1 (VCAM1) Biomarker Activity (AID 2282999). Conditions: BioMAP 3C HUVEC, VCAM1 ELISA, cytokine-stimulated; actives raise or lower the signal. In outline:
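Human umbilical vein endothelial cells (3C system), biomarker read by ELISA 24 h after dosing; bidirectional fit against DMSO baseline. Cytotoxicity tracked by SRB total-protein staining in parallel cultures at biomarker time.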

Experiment [15] in a line: BSK_4H_Eotaxin3: BioMAP Diversity Plus: 4H Assay for Eotaxin 3 Biomarker Activity (AID 2283000).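 Further: CCL26 protein level quantified by ELISA in parallel with SRB cytotoxicity check.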 Conditions: primary human endothelial cells (HUVEC); actives raise or lower the signal. In outline: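 HUVEC, 24 h post-dose, ELISA for Eotaxin-3/CCL26. Gain or loss of signal fitted bidirectionally vs DMSO baseline.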
Read-out in experiment [16]: Intercellular Adhesion Molecule 1 (ICAM1), ICAM1 (gene 3383)
The experiment is described as follows: BSK_3C_ICAM1: BioMAP Diversity Plus: 3C Assay for Intercellular Adhesion Molecule 1 (ICAM1) Biomarker Activity (AID 2283003). The settings on record: primary human endothelial cells (HUVEC); actives raise or lower the signal. In outline:
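HUVEC primary cells stimulated under 3C conditions; ICAM1 measured by ELISA 24 h after compound dosing. Curves fitted bidirectionally against the DMSO baseline. Overt cytotoxicity checked by SRB staining of parallel cultures.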

The target of experiment [17] is human Retinoic Acid Receptor beta (RARb), RARB (gene 5915) (UniProt P10826). The experiment is described as follows: ATG_RARb_TRANS: Attagene TRANS-FACTORIAL HepG2 Assay for human Retinoic Acid Receptor beta (AID 2283004; active means hit-call score of the fitted dose curve at least 0.9, where 1 is the maximum). In outline:
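HepG2 cells transiently transfected with multiplexed GAL4-UAS reporter units expressing chimeric NR–Gal4 fusions; 24 h compound exposure. Reporter mRNA quantified by RT-PCR, 6-FAM labelling, HpaI digestion and capillary electrophoresis; gain-of-signal fitted against DMSO baseline.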

The target in experiment [18] is Retinoic acid receptor alpha (Homo sapiens) (UniProt P10276). The experiment is described as follows: ATG_RARa_TRANS: Attagene TRANS-FACTORIAL HepG2 Assay for human Retinoic Acid Receptor alpha (RARa) (AID 2283005; active means hit-call score of the fitted dose curve at least 0.9, where 1 is the maximum). In short, it runs like this: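 HepG2 transiently transfected with multiplex GAL4-UAS reporter units including a human RARa–GAL4 chimera; 24 h compound exposure. Reporter mRNA quantified by RT-PCR, 6-FAM labeling and capillary electrophoresis; gain of signal versus DMSO.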
Sequence of Retinoic acid receptor alpha (Homo sapiens) (P10276 whole entry, looked up, the tested form may be a part): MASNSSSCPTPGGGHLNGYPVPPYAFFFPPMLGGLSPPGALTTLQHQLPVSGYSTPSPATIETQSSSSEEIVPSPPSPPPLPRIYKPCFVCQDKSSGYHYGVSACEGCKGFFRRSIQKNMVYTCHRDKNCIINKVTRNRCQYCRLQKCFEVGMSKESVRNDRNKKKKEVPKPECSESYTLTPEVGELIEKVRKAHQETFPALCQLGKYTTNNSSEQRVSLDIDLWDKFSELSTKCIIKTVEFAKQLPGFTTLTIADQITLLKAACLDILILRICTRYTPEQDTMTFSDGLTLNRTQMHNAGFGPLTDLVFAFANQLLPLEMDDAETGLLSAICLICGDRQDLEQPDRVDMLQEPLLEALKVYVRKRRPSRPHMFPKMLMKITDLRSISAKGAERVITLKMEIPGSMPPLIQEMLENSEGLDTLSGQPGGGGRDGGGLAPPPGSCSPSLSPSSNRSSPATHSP

Experiment [19] is described as follows: BSK_3C_Proliferation: Cell Proliferation Assessment in the BioMAP Diversity Plus: 3C Assay (AID 2283006). The settings on record: primary human endothelial cells (HUVEC). In outline: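 Subconfluent HUVEC (3C system) cultured with chemical; relative cell number read at 48 h by sulforhodamine B total-protein staining (0.1% SRB after 10% TCA fixation, 560 nm). Bidirectional fit relative to DMSO.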

The target of experiment [20] is human RAR-related Orphan Receptor beta (RORb), RORB (gene 6096) (UniProt Q92753). Kind of experiment: ATG_RORb_TRANS: Attagene TRANS-FACTORIAL HepG2 Assay for human RAR-related Orphan Receptor beta (RORb) (AID 2283010; active means hit-call score of the fitted dose curve at least 0.9, where 1 is the maximum). In outline: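 HepG2 cells transiently transfected with GAL4-UAS reporter units expressing chimeric NR-Gal4 protein; reporter mRNA measured 24 h after dosing by RT-PCR, 6-FAM labelling and capillary electrophoresis. Gain-of-signal fitted relative to DMSO baseline.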

Inconclusive results are not listed. Activity calls are given as the source filed them. How the source made its calls, unless noted: active means hit-call score of the fitted dose curve at least 0.9, where 1 is the maximum; inactive means score below 0.9.

Sequence of Peroxisome proliferator-activated receptor gamma (Homo sapiens) (P37231 whole entry, looked up): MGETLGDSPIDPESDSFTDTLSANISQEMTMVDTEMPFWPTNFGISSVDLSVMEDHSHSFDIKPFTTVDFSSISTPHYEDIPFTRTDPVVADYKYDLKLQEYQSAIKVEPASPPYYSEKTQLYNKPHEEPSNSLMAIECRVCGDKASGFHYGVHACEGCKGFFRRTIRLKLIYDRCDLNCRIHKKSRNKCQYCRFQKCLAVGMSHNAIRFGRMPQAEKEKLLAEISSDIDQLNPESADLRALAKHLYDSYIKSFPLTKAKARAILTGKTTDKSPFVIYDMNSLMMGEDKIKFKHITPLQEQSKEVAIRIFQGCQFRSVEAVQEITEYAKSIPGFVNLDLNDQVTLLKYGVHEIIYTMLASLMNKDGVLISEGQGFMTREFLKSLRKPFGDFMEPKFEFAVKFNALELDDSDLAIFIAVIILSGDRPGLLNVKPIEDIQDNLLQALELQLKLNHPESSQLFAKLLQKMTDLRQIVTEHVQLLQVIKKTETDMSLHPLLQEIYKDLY
Sequence of human Peroxisome Proliferator-activated Receptor alpha (PPARa), PPARA (gene 5465) (Q07869 whole entry, looked up, the tested form may be a part): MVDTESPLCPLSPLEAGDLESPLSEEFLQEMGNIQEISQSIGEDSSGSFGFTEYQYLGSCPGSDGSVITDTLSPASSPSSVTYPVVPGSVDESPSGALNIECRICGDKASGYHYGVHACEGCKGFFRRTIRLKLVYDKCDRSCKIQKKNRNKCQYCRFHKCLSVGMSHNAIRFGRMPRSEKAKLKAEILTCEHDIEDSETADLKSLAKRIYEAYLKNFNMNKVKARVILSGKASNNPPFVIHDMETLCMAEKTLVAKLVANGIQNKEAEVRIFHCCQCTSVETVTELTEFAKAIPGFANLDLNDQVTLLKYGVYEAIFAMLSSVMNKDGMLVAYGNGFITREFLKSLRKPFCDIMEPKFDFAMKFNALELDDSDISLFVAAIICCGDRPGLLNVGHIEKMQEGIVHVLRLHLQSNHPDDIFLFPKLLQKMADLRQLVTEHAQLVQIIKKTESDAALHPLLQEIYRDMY
Sequence of Myc proto-oncogene protein (Homo sapiens) (P01106 whole entry, looked up): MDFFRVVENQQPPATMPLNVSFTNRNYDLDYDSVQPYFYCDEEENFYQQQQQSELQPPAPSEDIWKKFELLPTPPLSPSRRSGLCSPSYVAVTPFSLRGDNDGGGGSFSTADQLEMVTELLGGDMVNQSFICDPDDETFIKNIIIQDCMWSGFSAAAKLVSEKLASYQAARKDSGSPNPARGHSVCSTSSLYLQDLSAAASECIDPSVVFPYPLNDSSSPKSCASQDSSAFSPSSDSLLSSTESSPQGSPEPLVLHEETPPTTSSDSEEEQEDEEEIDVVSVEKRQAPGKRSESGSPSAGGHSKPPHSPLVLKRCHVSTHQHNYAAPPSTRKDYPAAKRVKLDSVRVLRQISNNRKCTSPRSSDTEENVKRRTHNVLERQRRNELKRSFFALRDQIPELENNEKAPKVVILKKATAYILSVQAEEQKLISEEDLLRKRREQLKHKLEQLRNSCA
Sequence of Nuclear receptor subfamily 1 group I member 2 (Homo sapiens) (O75469 whole entry, looked up, the tested form may be a part): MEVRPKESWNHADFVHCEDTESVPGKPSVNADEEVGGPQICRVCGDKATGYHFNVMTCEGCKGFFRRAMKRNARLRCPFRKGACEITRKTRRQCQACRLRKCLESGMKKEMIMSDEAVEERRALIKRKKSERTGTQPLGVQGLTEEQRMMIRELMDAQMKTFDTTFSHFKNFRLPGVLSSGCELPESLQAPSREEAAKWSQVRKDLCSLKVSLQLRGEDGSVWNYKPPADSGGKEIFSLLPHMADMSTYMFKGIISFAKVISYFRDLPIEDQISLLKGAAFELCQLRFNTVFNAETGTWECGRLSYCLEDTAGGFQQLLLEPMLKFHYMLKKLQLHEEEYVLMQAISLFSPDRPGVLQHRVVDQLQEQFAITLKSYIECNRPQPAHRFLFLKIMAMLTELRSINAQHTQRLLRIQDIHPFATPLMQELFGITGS
Sequence of human Retinoic Acid Receptor gamma (RARg), RARG (gene 5916) (P13631 whole entry, looked up, the tested form may be a part): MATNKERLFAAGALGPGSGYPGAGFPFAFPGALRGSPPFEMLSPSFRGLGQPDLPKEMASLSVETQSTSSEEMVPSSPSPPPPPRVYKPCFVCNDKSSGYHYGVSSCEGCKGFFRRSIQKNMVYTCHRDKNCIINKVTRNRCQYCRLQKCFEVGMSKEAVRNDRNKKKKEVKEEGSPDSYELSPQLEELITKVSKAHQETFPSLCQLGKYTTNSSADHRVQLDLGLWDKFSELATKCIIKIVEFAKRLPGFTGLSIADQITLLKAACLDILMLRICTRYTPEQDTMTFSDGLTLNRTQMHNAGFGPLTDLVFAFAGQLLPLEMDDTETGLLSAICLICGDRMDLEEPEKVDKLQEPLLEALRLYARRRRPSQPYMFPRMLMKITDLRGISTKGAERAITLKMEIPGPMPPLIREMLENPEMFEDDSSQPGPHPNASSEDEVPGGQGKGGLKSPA
Sequence of human Peroxisome Proliferator-activated Receptor delta (PPARd), PPARD (gene 5467) (Q03181 whole entry, looked up, the tested form may be a part): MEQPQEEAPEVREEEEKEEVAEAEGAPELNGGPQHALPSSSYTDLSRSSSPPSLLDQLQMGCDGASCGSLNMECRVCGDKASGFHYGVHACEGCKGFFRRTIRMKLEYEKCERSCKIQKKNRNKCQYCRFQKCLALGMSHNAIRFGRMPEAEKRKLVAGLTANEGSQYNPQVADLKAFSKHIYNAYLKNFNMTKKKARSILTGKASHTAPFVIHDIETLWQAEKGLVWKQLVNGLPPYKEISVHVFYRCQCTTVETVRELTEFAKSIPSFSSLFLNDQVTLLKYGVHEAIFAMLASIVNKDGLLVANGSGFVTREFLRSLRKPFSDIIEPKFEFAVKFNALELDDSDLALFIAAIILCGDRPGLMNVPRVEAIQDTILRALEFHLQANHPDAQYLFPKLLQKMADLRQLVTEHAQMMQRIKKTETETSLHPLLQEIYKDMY
Sequence of human Retinoic Acid Receptor beta (RARb), RARB (gene 5915) (P10826 whole entry, looked up, the tested form may be a part): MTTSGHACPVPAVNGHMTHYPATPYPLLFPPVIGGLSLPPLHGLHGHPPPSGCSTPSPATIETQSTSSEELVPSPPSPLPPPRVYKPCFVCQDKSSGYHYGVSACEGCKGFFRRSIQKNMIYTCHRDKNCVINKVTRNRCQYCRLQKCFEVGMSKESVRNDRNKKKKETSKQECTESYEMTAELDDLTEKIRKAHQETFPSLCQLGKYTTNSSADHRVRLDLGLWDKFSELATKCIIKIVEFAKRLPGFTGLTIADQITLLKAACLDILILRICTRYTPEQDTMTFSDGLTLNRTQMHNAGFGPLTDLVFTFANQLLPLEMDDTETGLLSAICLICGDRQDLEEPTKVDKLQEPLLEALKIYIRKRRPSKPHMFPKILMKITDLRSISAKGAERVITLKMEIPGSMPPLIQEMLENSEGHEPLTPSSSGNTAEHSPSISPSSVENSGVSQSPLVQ
Sequence of Cellular tumor antigen p53 (Homo sapiens) (P04637 whole entry, looked up): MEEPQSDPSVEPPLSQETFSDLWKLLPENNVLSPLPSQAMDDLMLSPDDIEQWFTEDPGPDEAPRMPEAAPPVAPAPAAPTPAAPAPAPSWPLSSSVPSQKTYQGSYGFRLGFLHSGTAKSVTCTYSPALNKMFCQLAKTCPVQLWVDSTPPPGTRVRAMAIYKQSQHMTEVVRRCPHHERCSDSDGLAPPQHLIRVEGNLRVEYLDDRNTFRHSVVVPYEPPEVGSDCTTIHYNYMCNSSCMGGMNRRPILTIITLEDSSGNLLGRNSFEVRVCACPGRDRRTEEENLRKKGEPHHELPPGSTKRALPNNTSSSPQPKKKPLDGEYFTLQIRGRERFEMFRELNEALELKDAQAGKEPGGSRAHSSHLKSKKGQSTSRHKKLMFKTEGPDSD
Sequence of human RAR-related Orphan Receptor gamma (RORg), RORC (gene 6097) (P51449 whole entry, looked up, the tested form may be a part): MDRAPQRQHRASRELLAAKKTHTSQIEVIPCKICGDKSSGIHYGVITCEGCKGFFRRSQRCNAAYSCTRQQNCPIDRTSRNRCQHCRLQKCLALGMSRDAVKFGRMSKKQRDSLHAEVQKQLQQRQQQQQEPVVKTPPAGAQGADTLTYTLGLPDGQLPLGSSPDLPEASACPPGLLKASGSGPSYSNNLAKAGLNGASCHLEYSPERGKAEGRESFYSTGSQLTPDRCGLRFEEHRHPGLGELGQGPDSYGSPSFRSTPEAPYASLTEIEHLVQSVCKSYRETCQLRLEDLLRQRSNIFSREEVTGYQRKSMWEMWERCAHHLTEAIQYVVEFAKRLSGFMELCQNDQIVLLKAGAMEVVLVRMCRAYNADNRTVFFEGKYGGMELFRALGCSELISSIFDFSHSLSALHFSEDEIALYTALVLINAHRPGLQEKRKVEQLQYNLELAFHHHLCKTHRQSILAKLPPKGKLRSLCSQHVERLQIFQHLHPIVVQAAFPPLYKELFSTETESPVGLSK

`c1ccc(CN(Cc2ccccc2)Cc2ccccc2)cc1`: the result in experiment [1], in experiment [2], in experiment [4], in [5], in [6] and in [7] was inactive. The AC50 in experiment [3] was 100 µM (active).
`Cc1[nH]c(=O)c(C#N)cc1-c1ccncc1`: the molecule was classed as inactive in experiment [1], in experiment [2], in experiment [3], in experiment [8], in experiment [9] and in [10]. Also, the outcome in experiment [5], in [6] and in experiment [11] was inactive.
In the case of `IC(I)I`, the call in experiment [1], in experiment [3], in [4], in [8], in experiment [12] and in experiment [13] was inactive. Moreover, the result in [14], in [15], in [9], in experiment [10], in experiment [16] and in experiment [17] was inactive. Further, the call in [18], in experiment [19], in experiment [5], in [6], in [7] and in experiment [20] was inactive. Besides, the molecule was classed as inactive in experiment [11].
Regarding `Oc1ccc2cc(SSc3ccc4cc(O)ccc4c3)ccc2c1`, the molecule was classed as inactive in [1], in experiment [2], in [10] and in [6]. The AC50 is 8.28 µM (active) in experiment [3], 39.9 µM (active) in [4] and 5.56 µM (active) in [5].
In the case of `CCCCCCCCCC(C)C=O` (stereo not given), the molecule was called inactive in experiment [1], in experiment [2], in [8], in experiment [6] and in experiment [7]. Moreover, the figures for the AC50 in experiment [3], in [9] and in experiment [5] were 100 µM (active), 27.5 µM (active) and 18.5 µM (active), respectively.
With `CCCC[O][Al]([O]CCCC)[O]CCCC`, the molecule was classed as inactive in experiment [1], in experiment [3], in experiment [4] and in [8].
On to `CS(C)=O`, for which the molecule was classed as inactive in experiment [1], in [2], in experiment [3], in experiment [8], in [18] and in experiment [6]. The call in experiment [7], in experiment [20] and in experiment [11] was inactive.
Regarding `Cc1c(OCC(F)(F)F)ccnc1CS(=O)c1nc2ccccc2[nH]1` (stereo not given), the molecule was called inactive in experiment [1], in experiment [2], in experiment [8], in experiment [9] and in experiment [10]. Moreover, the AC50 in experiment [3] is 49.1 µM (active); in [5], 23.7 µM (active).
As to `COC(CC(C)CCCC(C)(C)O)OC` (stereo not given), the call in experiment [1], in experiment [2], in experiment [3], in experiment [8], in experiment [9] and in experiment [17] was inactive. Moreover, the call in experiment [18] and in experiment [6] was inactive.
On to `O=C(c1ccccc1)C(O)c1ccccc1` (stereo not given), for which the molecule was classed as inactive in experiment [1], in experiment [2], in experiment [3], in experiment [4], in experiment [10] and in [18]. In addition, the molecule was classed as inactive in experiment [5], in experiment [6] and in [11].
Regarding `CCCCC(CC)COC(=O)c1ccc(O)cc1` (stereo not given), the outcome in experiment [1], in [2], in experiment [3], in experiment [8], in experiment [9] and in [10] was inactive. The outcome in experiment [18] and in [11] was inactive.
In the case of `O=C(O)c1cccnc1C(=O)O`, the outcome in [1], in experiment [2], in experiment [3], in experiment [8], in experiment [17] and in experiment [18] was inactive. Moreover, the molecule was called inactive in [7] and in experiment [11].
In the case of `CCCCCCC(C)Nc1ccc(Nc2ccccc2)cc1` (stereo not given), the molecule was classed as inactive in experiment [1], in experiment [2], in experiment [4] and in experiment [10]. In addition, the figures for the AC50 in [3], in [5] and in [6] were 24.1 µM (active), 11.7 µM (active) and 1.53 µM (active), respectively.
